Results from the supplement of paper PMC9262897, “Low-cost anti-mycobacterial drug discovery using engineered E. coli” (Nature Communications, 2022).
Structures can show the parent of a compound that is named as a salt. ± gives the standard deviation of the averaged measurements.

Tested on: E. coli TESEC Mtb DapB
Assay: growth (OD600 after 10 h); higher = more growth (less inhibition)
Details: arabinose induction (level): High; compound 0.1 mM; raw OD600 reference: median of DMSO wells […], cell-free background 0.041
Description: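 TESEC E. coli strains in which the native enzyme is deleted and replaced by arabinose-inducible Mtb Asd, DapB, CysH or TrpD, each grown in its selective medium. Strains were screened against the Prestwick library at 0.1 mM and 1% DMSO in 384-well format at low and high arabinose induction. Growth is read as OD600 after 10 h in triplicate.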

SMILES	growth
CCCC(CCC)C(=O)O [Valproic acid]	0.202 ± 0.011
CC(COc1ccccc1)N(CCCl)Cc1ccccc1 (stereo not given) [Phenoxybenzamine hydrochloride]	0.175 ± 0.013
CC(C)(C(=O)c1cccnc1)c1cccnc1 [Metyrapone]	0.179 ± 0.015
Cc1cccc(Nc2ccncc2S(=O)(=O)NC(=O)NC(C)C)c1 [Torsemide]	0.197 ± 0.021
CC(C)NC[C@@H](O)COc1cccc2ccccc12 [(R)-Propranolol hydrochloride]	0.193 ± 0.01
NC[C@@H]1O[C@H](O[C@H]2[C@@H](O)[C@H](O[C@@H]3[C@@H](O)[C@H](N)C[C@H](N)[C@H]3O[C@H]3O[C@H](CO)[C@@H](O)[C@H](O)[C@H]3N)O[C@@H]2CO)[C@H](N)[C@@H](O)[C@@H]1O [Paromomycin sulfate]	0.195 ± 0.0097
Nc1nc(N)c2nc(-c3ccccc3)c(N)nc2n1 [Triamterene]	0.165 ± 0.0077
CC12CC3CC(C)(C1)CC(N)(C3)C2 [Memantine Hydrochloride]	0.165 ± 0.011
COc1ccc(CCN(C)CCCC(C#N)(c2ccc(OC)c(OC)c2)C(C)C)cc1OC (stereo not given) [Verapamil hydrochloride]	0.177 ± 0.017
Cc1onc(-c2c(Cl)cccc2Cl)c1C(=O)N[C@@H]1C(=O)N2[C@@H]1SC(C)(C)[C@@H]2C(=O)O [Dicloxacillin sodium salt hydrate]	0.188 ± 0.028
CCC(=O)O[C@@H](O[P@](=O)(CCCCc1ccccc1)CC(=O)N1C[C@H](C2CCCCC2)C[C@H]1C(=O)O)C(C)C [Fosinopril]	0.165 ± 0.0076
Nc1ccc(S(=O)(=O)Nc2ccc(Cl)nn2)cc1 [Sulfachloropyridazine]	0.193 ± 0.013
COC(=O)C1=C(C)NC(C)=C(C(=O)OCCN(C)Cc2ccccc2)C1c1cccc([N+](=O)[O-])c1 (stereo not given) [Nicardipine hydrochloride]	0.107 ± 0.079
CC[C@H]1OC(=O)[C@H](C)[C@@H](O[C@H]2C[C@@](C)(OC)[C@@H](O)[C@H](C)O2)[C@H](C)[C@@H](O[C@@H]2O[C@H](C)C[C@H](N(C)C)[C@H]2O)[C@](C)(O)C[C@@H](C)/C(=N\OCOCCOC)[C@H](C)[C@@H](O)[C@]1(C)O [Roxithromycin]	0.0507 ± 0.0027
N[C@@H](Cc1ccc(O)c(O)c1)C(=O)O [Levodopa]	0.195 ± 0.0078
CO/N=C(\C(=O)N[C@@H]1C(=O)N2C(C(=O)OC(C)OC(C)=O)=C(COC(N)=O)CS[C@H]12)c1ccco1 (stereo not given in full) [Cefuroxime axetil]	0.196 ± 0.022
CCCCC(C)(O)C/C=C/[C@H]1[C@H](O)CC(=O)[C@@H]1CCCCCCC(=O)OC (mixture of isomers) [Misoprostol]	0.332 ± 0.034
Clc1cccc(Cl)c1NC1=NCCN1 [Clonidine hydrochloride]	0.195 ± 0.012
COc1cc(Cc2cnc(N)nc2N)cc(OC)c1OC [Trimethoprim]	0.0742 ± 0.0018
CC(=O)OCC(=O)[C@@]1(OC(C)=O)[C@@H](C)C[C@H]2[C@@H]3C[C@H](F)C4=CC(=O)C=C[C@]4(C)[C@@]3(F)[C@@H](O)C[C@@]21C [Diflorasone Diacetate]	0.198 ± 0.03

Same assay, conditions: arabinose induction (level): Low; compound 0.1 mM; raw OD600 reference: median of DMSO wells 0.227, cell-free background 0.041

SMILES	growth
CCCC(CCC)C(=O)O [Valproic acid]	0.246 ± 0.0077
CC(COc1ccccc1)N(CCCl)Cc1ccccc1 (stereo not given) [Phenoxybenzamine hydrochloride]	0.228 ± 0.011
CC(C)(C(=O)c1cccnc1)c1cccnc1 [Metyrapone]	0.188 ± 0.01
Cc1cccc(Nc2ccncc2S(=O)(=O)NC(=O)NC(C)C)c1 [Torsemide]	0.26 ± 0.019
CC(C)NC[C@@H](O)COc1cccc2ccccc12 [(R)-Propranolol hydrochloride]	0.212 ± 0.027
NC[C@@H]1O[C@H](O[C@H]2[C@@H](O)[C@H](O[C@@H]3[C@@H](O)[C@H](N)C[C@H](N)[C@H]3O[C@H]3O[C@H](CO)[C@@H](O)[C@H](O)[C@H]3N)O[C@@H]2CO)[C@H](N)[C@@H](O)[C@@H]1O [Paromomycin sulfate]	0.26 ± 0.034
Nc1nc(N)c2nc(-c3ccccc3)c(N)nc2n1 [Triamterene]	0.203 ± 0.046
CC12CC3CC(C)(C1)CC(N)(C3)C2 [Memantine Hydrochloride]	0.199 ± 0.0086
COc1ccc(CCN(C)CCCC(C#N)(c2ccc(OC)c(OC)c2)C(C)C)cc1OC (stereo not given) [Verapamil hydrochloride]	0.248 ± 0.044
Cc1onc(-c2c(Cl)cccc2Cl)c1C(=O)N[C@@H]1C(=O)N2[C@@H]1SC(C)(C)[C@@H]2C(=O)O [Dicloxacillin sodium salt hydrate]	0.226 ± 0.018
CCC(=O)O[C@@H](O[P@](=O)(CCCCc1ccccc1)CC(=O)N1C[C@H](C2CCCCC2)C[C@H]1C(=O)O)C(C)C [Fosinopril]	0.226 ± 0.017
Nc1ccc(S(=O)(=O)Nc2ccc(Cl)nn2)cc1 [Sulfachloropyridazine]	0.236 ± 0.03
COC(=O)C1=C(C)NC(C)=C(C(=O)OCCN(C)Cc2ccccc2)C1c1cccc([N+](=O)[O-])c1 (stereo not given) [Nicardipine hydrochloride]	0.0547 ± 0.0015
CC[C@H]1OC(=O)[C@H](C)[C@@H](O[C@H]2C[C@@](C)(OC)[C@@H](O)[C@H](C)O2)[C@H](C)[C@@H](O[C@@H]2O[C@H](C)C[C@H](N(C)C)[C@H]2O)[C@](C)(O)C[C@@H](C)/C(=N\OCOCCOC)[C@H](C)[C@@H](O)[C@]1(C)O [Roxithromycin]	0.0505 ± 0.00097
N[C@@H](Cc1ccc(O)c(O)c1)C(=O)O [Levodopa]	0.209 ± 0.013
CO/N=C(\C(=O)N[C@@H]1C(=O)N2C(C(=O)OC(C)OC(C)=O)=C(COC(N)=O)CS[C@H]12)c1ccco1 (stereo not given in full) [Cefuroxime axetil]	0.215 ± 0.057
CCCCC(C)(O)C/C=C/[C@H]1[C@H](O)CC(=O)[C@@H]1CCCCCCC(=O)OC (mixture of isomers) [Misoprostol]	0.311 ± 0.044
Clc1cccc(Cl)c1NC1=NCCN1 [Clonidine hydrochloride]	0.26 ± 0.034
COc1cc(Cc2cnc(N)nc2N)cc(OC)c1OC [Trimethoprim]	0.0572 ± 0.0041
CC(=O)OCC(=O)[C@@]1(OC(C)=O)[C@@H](C)C[C@H]2[C@@H]3C[C@H](F)C4=CC(=O)C=C[C@]4(C)[C@@]3(F)[C@@H](O)C[C@@]21C [Diflorasone Diacetate]	0.221 ± 0.0089
